From PubChem BioAssay (EPA / NIEHS)
Activity calls are given as the source filed them. Rule for the calls: active = hit-call score of the fitted dose curve at least 0.9, where 1 is the maximum; inactive = score below 0.9.

Key:
[1] = ATG_EGR_CIS: Attagene CIS-FACTORIAL HepG2 Assay for human Early Growth Response 1 (EGR1) (AID 2282938); settings: HepG2 Attagene CIS-FACTORIAL EGR reporter mRNA; actives raise or lower the signal
Procedure, shortened: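 After 24 h compound exposure, RNA from reporter-transfected HepG2 cells was reverse-transcribed, PCR-amplified, fluorescently labelled and resolved by capillary electrophoresis. EGR1 reporter transcript changes, up or down, were fitted against DMSO, reflecting endogenous transcription-factor activity.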

[2] = ATG_M_19_CIS: Attagene CIS-FACTORIAL HepG2 Assay for M19 Transcription Factor (Internal Marker) (AID 2282939); settings: HepG2 Attagene CIS-FACTORIAL M19 internal marker reporter; actives raise or lower the signal
Procedure, shortened: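 In this multiplexed cell assay, transiently transfected HepG2 reporter units report endogenous transcription-factor activity; after 24 hours of treatment, labelled reporter cDNA fragments are quantified by capillary electrophoresis and fitted bidirectionally against DMSO.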

[3] = ATG_ERE_CIS: Attagene CIS-FACTORIAL HepG2 Assay for Estrogen Response Element (ERE) (AID 2282940); settings: HepG2 ERE cis-reporter, Attagene RNA transcript; actives raise or lower the signal
Procedure, shortened: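 Measuring endogenous transcription factor output, the assay doses transfected HepG2 cells for 24 hours and quantifies reporter transcripts by fluorescent RT-PCR and capillary electrophoresis, with DMSO as baseline.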

[4] = ATG_Ets_CIS: Attagene CIS-FACTORIAL HepG2 Assay for human Erythroblast Transformation Specific (ETS) (AID 2282941); settings: HepG2 ETS cis-reporter transcription; AC50: actives raise or lower the signal unless noted; outcome: actives raise or lower the signal unless noted
Procedure, shortened: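 After transient cis-reporter transfection, HepG2 cells receive test chemical for 24 h. Reporter mRNA levels, measured by RT-PCR and capillary electrophoresis fluorescence, are analysed bidirectionally relative to the DMSO baseline.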

[5] = molecular target: Hepatocyte nuclear factor 3-beta (Homo sapiens) (UniProt Q9Y261); test: ATG_FoxA2_CIS: Attagene CIS-FACTORIAL HepG2 Assay for human Forkhead box A2 (FOXA2) (AID 2282942); settings: HepG2 cis-reporter transcription factor activity, 24 h; actives raise or lower the signal
Sequence of Hepatocyte nuclear factor 3-beta (Homo sapiens) (Q9Y261 whole entry, looked up): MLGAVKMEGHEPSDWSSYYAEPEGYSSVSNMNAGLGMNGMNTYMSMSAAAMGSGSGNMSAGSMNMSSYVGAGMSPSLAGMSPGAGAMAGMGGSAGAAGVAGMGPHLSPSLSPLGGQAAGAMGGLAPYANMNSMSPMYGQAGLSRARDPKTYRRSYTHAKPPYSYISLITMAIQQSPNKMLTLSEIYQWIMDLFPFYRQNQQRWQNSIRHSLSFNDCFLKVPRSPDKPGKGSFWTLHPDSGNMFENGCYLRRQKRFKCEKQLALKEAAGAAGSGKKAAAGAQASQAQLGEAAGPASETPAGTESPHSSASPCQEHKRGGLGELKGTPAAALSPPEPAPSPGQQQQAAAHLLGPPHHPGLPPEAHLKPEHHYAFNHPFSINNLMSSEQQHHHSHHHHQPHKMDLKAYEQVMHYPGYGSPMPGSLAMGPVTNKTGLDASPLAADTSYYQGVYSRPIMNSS
Procedure, shortened: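 Endogenous transcription factor activity is captured via cis-element-driven reporter transcripts in transfected HepG2. Total RNA taken at 24 h post-dosing; labelled RT-PCR products resolved by capillary electrophoresis. Gain or loss fitted versus DMSO.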

[6] = ATG_FoxO_CIS: Attagene CIS-FACTORIAL HepG2 Assay for human Forkhead box O (FoxO) (AID 2282943); settings: HepG2 Attagene cis-reporter, FoxO element, mRNA; actives raise or lower the signal
Procedure, shortened: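 Values reflect reporter mRNA induction or loss in HepG2 cells 24 h post-dosing, fitted bidirectionally with DMSO as negative control and baseline. Detection used RT-PCR and fluorescence capillary electrophoresis.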

[7] = ATG_GATA_CIS: Attagene CIS-FACTORIAL HepG2 Assay for human GATA Binding Protein (AID 2282944); settings: HepG2 GATA cis-element reporter, Attagene multiplex mRNA; actives raise or lower the signal
Procedure, shortened: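 Measures endogenous transcription factor-driven reporter mRNA in HepG2 cells transiently carrying cis-regulated constructs. 24 h dosing; RNA via oligo(dT) reverse transcription, PCR, HpaI digestion, capillary electrophoresis; fitted relative to DMSO.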

[8] = ATG_GLI_CIS: Attagene CIS-FACTORIAL HepG2 Assay for human Zinc Finger Protein GLI1 (AID 2282945); settings: HepG2, Attagene cis-factorial reporter mRNA, GLI element; actives raise or lower the signal
Procedure, shortened: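 HepG2 cells transiently transfected with cis-promoter multiplexed reporter units report endogenous transcription factor activity. After 24 h chemical exposure, reporter mRNA was quantified by RT-PCR, 6-FAM labelling, HpaI digestion and capillary electrophoresis, with bidirectional fitting against DMSO.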

[9] = molecular target: Bile acid receptor (Homo sapiens) (UniProt Q96RI1); test: ATG_IR1_CIS: Attagene CIS-FACTORIAL HepG2 Assay for human Nuclear Receptor Subfamily 1 Group H Member 4 (NR1H4), IR1 submotif (AID 2282946); settings: IR1 reporter transcription, actives raise or lower the signal
Sequence of Bile acid receptor (Homo sapiens) (Q96RI1 whole entry, looked up): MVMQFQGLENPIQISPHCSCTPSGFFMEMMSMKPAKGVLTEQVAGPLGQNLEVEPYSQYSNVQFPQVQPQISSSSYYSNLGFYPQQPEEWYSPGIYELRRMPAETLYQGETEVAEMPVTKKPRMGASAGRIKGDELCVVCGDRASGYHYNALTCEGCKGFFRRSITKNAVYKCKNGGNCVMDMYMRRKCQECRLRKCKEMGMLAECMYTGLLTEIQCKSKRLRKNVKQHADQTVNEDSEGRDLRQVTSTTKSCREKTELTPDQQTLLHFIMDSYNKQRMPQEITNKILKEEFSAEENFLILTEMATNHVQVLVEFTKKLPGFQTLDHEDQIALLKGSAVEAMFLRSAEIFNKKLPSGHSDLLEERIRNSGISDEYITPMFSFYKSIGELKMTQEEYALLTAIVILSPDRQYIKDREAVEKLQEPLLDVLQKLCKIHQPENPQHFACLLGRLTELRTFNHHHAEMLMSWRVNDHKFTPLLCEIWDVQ
Procedure, shortened: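 Transient MRTU transfection, HepG2; 24 h dosing; RNA → RT-PCR → 6-FAM primer extension → HpaI digest → capillary electrophoresis fluorescence. Gain/loss of signal fitted relative to DMSO.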

[10] = ATG_GRE_CIS: Attagene CIS-FACTORIAL HepG2 Assay for human Glucocorticoid Response Elements (GRE) (AID 2282947); settings: HepG2 GRE cis-reporter, Attagene multiplex mRNA; AC50: actives raise or lower the signal unless noted; outcome: actives raise or lower the signal unless noted
Procedure, shortened: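 HepG2 cells transiently transfected with multiple cis-promoter reporter units measure endogenous TF activity; 24 h compound exposure. Reporter mRNA quantified by RT-PCR, FAM labelling, HpaI digestion and capillary electrophoresis; bidirectional fit vs DMSO baseline.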

[11] = ATG_ISRE_CIS: Attagene CIS-FACTORIAL HepG2 Assay for human Interferon Regulatory Factor 1 (IRF1) binding to an Interferon-Stimulated Response Element (ISRE) (AID 2282948); settings: HepG2 ISRE cis-reporter (Attagene), mRNA transcription readout; actives raise or lower the signal
Procedure, shortened: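 Quantitation relies on labelled RT-PCR fragments separated by capillary electrophoresis. Human HepG2 cells bearing cis-promoter reporter constructs were treated 24 h; DMSO served as baseline for bidirectional fitting.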

[12] = ATG_M_32_CIS: Attagene CIS-FACTORIAL HepG2 Assay for M32 Transcription Factor (Internal Marker) (AID 2282949); settings: HepG2 Attagene cis-factorial M32 reporter, mRNA; actives raise or lower the signal;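 note: background control marker of the multiplexed CIS panel rather than a real target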
Procedure, shortened: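 Following 24 h chemical exposure of HepG2 cells transiently expressing cis-promoter reporter constructs, reporter transcript levels were determined by RT-PCR with fluorescent labelling and capillary electrophoresis, then fitted bidirectionally against DMSO.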

[13] = ATG_M_06_CIS: Attagene CIS-FACTORIAL HepG2 Assay for M06 Transcription Factor (Internal Marker) (AID 2282950); settings: HepG2 Attagene CIS-FACTORIAL M06 internal marker reporter; actives raise or lower the signal
Procedure, shortened: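 One of many multiplexed endpoints: HepG2 reporter mRNA after 24 h dosing, detected by RT-PCR and capillary electrophoresis fluorescence; gain or loss of signal analysed against DMSO.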

[14] = molecular target: Hypoxia-inducible factor 1-alpha (Homo sapiens) (UniProt Q16665); test: ATG_HIF1a_CIS: Attagene CIS-FACTORIAL HepG2 Assay for human Hypoxia Inducible Factor 1 (HIF1A) (AID 2282951); settings: HepG2 Attagene cis-factorial HIF1a reporter transcription; actives raise or lower the signal
Sequence of Hypoxia-inducible factor 1-alpha (Homo sapiens) (Q16665 whole entry, looked up): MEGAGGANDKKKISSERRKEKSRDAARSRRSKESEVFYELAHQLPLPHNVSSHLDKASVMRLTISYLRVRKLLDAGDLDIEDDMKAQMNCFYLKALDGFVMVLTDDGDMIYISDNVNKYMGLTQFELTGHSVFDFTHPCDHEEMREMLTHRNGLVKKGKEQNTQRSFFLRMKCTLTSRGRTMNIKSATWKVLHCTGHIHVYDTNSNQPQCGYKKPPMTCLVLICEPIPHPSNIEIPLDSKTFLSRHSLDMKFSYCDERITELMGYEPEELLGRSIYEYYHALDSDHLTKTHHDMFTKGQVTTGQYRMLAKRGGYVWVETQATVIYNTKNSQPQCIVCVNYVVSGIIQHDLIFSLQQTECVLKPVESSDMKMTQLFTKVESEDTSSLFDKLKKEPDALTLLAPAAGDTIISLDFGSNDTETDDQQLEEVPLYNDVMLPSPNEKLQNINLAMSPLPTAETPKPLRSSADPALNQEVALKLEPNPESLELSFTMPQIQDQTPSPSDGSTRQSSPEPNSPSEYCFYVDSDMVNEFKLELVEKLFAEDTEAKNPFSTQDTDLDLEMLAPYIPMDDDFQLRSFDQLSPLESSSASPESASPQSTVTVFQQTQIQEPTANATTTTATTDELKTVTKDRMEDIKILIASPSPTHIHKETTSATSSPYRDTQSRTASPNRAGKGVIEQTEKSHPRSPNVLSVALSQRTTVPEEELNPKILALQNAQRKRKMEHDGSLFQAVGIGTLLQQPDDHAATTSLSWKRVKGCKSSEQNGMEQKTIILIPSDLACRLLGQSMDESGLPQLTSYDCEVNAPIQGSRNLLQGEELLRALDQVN
Procedure, shortened: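 Activity is fitted in both directions relative to DMSO. Reporter transcripts are read by RT-PCR, fluorescent primer extension and capillary electrophoresis after 24 h chemical treatment. The cells are HepG2 carrying transiently transfected cis-element-driven reporter units responding to endogenous factors.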

[15] = molecular target: Hepatocyte nuclear factor 6 (Homo sapiens) (UniProt Q9UBC0); test: ATG_HNF6_CIS: Attagene CIS-FACTORIAL HepG2 Assay for human Hepatocyte Nuclear Factor 6 (HNF6) (AID 2282952); settings: HepG2 Attagene cis-factorial HNF6 reporter transcription; actives raise or lower the signal
Sequence of Hepatocyte nuclear factor 6 (Homo sapiens) (Q9UBC0 whole entry, looked up, the tested form may be a part): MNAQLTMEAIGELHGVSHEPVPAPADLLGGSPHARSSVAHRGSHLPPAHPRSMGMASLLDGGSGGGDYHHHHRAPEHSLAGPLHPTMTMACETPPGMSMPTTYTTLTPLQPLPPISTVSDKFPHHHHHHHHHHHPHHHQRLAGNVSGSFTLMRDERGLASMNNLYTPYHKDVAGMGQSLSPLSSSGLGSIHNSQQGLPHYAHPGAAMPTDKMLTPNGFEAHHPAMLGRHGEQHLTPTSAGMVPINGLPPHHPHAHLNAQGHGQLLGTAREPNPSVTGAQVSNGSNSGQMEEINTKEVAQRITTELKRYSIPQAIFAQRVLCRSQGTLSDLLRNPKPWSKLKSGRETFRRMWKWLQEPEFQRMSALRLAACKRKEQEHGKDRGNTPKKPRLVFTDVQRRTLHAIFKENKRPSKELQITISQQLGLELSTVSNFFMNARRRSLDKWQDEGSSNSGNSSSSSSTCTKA
Procedure, shortened: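 Reporter mRNA induction or loss in HepG2 after 24 h exposure; transient cis-MRTU transfection; fragments quantified by capillary electrophoresis; bidirectional analysis, DMSO as negative control.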

[16] = molecular target: Heat shock factor protein 1 (Homo sapiens) (UniProt Q00613); test: ATG_HSE_CIS: Attagene CIS-FACTORIAL HepG2 Assay for human Heat Shock Transcription Factor 1 (HSE) (AID 2282953); settings: HepG2 HSE cis-reporter, Attagene RNA transcription; actives raise or lower the signal
Sequence of Heat shock factor protein 1 (Homo sapiens) (Q00613 whole entry, looked up): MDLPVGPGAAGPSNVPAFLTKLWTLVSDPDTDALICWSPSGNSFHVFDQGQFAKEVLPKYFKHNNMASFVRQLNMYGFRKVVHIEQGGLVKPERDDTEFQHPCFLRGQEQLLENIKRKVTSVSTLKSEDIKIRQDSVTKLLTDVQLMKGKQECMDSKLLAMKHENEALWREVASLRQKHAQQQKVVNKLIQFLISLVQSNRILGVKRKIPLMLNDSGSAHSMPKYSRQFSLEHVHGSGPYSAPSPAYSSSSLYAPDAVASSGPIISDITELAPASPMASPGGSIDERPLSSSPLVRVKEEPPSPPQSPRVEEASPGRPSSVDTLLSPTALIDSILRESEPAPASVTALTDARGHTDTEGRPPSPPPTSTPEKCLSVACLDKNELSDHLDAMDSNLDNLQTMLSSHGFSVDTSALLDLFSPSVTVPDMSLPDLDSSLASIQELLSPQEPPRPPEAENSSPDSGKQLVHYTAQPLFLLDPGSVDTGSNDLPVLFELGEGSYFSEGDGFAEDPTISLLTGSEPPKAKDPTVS
Procedure, shortened: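 Using HepG2 with transfected cis-driven reporter constructs, compound effects on endogenous factor activity are scored as reporter mRNA change at 24 h. Detection: RT-PCR, HpaI digestion, capillary electrophoresis; bidirectional fitting to DMSO.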

[17] = ATG_MRE_CIS: Attagene CIS-FACTORIAL HepG2 Assay for human Metal Responsive Element (MRE) (AID 2282954); settings: HepG2 MRE cis-reporter transcription, Attagene multiplex; actives raise or lower the signal
Procedure, shortened: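 HepG2 cells transiently transfected with multiple cis-element reporter units measure endogenous MTF1-driven transcription. After 24 h compound exposure, reporter mRNA is quantified by RT-PCR with 6-FAM labelling, HpaI digestion and capillary electrophoresis; bidirectional fits versus DMSO.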

[18] = ATG_PBREM_CIS: Attagene CIS-FACTORIAL HepG2 Assay for human Phenobarbital-responsive Enhancer Module (PBREM) (AID 2282955); settings: HepG2 PBREM cis-reporter, Attagene multiplexed transcription; actives raise or lower the signal
Procedure, shortened: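 Endogenous transcription factor activity was read from reporter transcripts in transiently transfected human HepG2 liver cells after 24 h dosing. RT-PCR products were fluorescently labelled, HpaI-cut and sized by capillary electrophoresis; activity fitted bidirectionally against DMSO baseline.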

[19] = molecular target: Paired box protein Pax-6 (Homo sapiens) (UniProt P26367); test: ATG_Pax6_CIS: Attagene CIS-FACTORIAL HepG2 Assay for human Paired Box 6 (PAX6) (AID 2282956); settings: HepG2 CIS-FACTORIAL PAX6 reporter transcription, RNA readout; actives raise or lower the signal
Sequence of Paired box protein Pax-6 (Homo sapiens) (P26367 whole entry, looked up): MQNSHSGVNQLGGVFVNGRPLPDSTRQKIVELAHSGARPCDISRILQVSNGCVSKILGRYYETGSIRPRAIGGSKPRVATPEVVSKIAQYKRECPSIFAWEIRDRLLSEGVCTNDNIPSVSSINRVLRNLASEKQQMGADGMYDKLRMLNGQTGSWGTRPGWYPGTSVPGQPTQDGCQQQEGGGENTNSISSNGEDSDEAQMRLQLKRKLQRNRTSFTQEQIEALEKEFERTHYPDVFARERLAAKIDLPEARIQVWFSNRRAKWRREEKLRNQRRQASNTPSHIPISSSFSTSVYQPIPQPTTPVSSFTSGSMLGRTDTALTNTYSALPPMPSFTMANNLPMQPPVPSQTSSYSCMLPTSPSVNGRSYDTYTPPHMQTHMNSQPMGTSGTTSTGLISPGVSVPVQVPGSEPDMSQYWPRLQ
Procedure, shortened: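 After twenty-four hours of chemical exposure, transfected HepG2 cells are harvested for RNA. Cis-promoter reporter transcripts are amplified, fluorescently labelled and sized by capillary electrophoresis, with gain and loss of signal scored against DMSO.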

[20] = ATG_PXRE_CIS: Attagene CIS-FACTORIAL HepG2 Assay for human Pregnane X Receptor Element (PXRE) (AID 2282957); settings: HepG2 Attagene CIS-FACTORIAL PXRE reporter, mRNA; actives raise or lower the signal
Procedure, shortened: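 Transiently transfected HepG2 cells were dosed and incubated for 24 h. RNA was then isolated, DNase-treated, reverse-transcribed and reporter sequences amplified. Labeled, HpaI-digested fragments were quantified by capillary electrophoresis against DMSO.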

Measured: AC50

Brc1ccc(Oc2ccc(Br)cc2Br)cc1
inactive: all assays above

COCN(COC)c1nc(N(COC)COC)nc(N(COC)COC)n1
active: [3] 23.7 µM | [20] 45.3 µM
inactive: all other assays above

CN(CCO)S(=O)(=O)C(F)(F)C(F)(F)C(F)(F)C(F)(F)C(F)(F)C(F)(F)C(F)(F)C(F)(F)F
inactive: all assays above

Brc1cc(Br)c(Oc2c(Br)cc(Br)c(Br)c2Br)cc1Br
inactive: all assays above

O=C1OC(=O)c2cc(-c3ccc4c(c3)C(=O)OC4=O)ccc21
inactive: all assays above

c1ccc(CNc2ncnc3c2ncn3C2CCCCO2)cc1 (stereo not given)
active: [18] 23.3 µM | [20] 4.73 µM
inactive: all other assays above

O=C(c1cc(O)c(O)c(O)c1)c1ccc(O)c(O)c1O
active: [14] 53.5 µM
inactive: all other assays above
